Drawing on ChEMBL document CHEMBL2218924, “A broad activity screen in support of a chemogenomic map for kinase signalling research and drug discovery” (Biochem J, 2013), this text covers residual activity for ten compounds.

SMILES strings stand for the structures.

The target of assay [1] is Myosin light chain kinase, smooth muscle (Homo sapiens) (UniProt Q15746). The conditions noted are these: at 1 µM.
Assay [2] shares this target. The following applies: at 10 µM.
The target of assay [3] is Mitogen-activated protein kinase kinase kinase 9 (Homo sapiens) (UniProt P80192). The following applies: at 1 µM.
Chain of Mitogen-activated protein kinase kinase kinase 9 (Homo sapiens) (P80192 whole entry, looked up): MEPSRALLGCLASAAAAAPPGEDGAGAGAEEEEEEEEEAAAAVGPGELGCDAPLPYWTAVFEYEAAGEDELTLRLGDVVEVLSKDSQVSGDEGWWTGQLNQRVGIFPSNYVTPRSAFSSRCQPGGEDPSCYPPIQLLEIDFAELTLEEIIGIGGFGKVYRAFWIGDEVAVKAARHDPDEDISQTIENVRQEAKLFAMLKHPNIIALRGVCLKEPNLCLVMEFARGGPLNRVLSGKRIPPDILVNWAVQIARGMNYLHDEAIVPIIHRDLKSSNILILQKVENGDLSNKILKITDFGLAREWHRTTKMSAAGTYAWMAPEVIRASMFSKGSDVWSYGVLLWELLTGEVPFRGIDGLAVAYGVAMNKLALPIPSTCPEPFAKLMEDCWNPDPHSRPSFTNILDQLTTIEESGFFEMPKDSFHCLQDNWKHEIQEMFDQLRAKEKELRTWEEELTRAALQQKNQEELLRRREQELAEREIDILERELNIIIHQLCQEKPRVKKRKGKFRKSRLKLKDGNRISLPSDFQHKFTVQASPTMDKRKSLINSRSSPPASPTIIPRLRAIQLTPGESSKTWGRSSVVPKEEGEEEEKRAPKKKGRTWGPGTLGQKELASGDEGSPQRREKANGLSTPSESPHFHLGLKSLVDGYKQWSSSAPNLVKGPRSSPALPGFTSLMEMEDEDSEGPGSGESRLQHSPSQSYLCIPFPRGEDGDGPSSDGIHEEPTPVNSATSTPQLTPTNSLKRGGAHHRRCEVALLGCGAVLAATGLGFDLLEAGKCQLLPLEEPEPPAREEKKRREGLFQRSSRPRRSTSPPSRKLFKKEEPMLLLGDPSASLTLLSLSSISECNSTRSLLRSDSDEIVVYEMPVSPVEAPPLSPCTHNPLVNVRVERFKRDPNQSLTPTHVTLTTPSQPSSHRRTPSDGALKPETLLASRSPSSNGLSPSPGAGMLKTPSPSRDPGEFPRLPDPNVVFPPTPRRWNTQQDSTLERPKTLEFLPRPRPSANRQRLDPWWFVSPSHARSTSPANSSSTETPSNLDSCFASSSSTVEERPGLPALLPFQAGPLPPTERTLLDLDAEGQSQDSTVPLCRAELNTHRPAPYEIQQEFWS
The target is the same in assay [4]. The following applies: at 10 µM.
Assay [5] concerns the target Serine/threonine-protein kinase MRCK alpha (Homo sapiens) (UniProt Q5VT25). The conditions noted are these: at 1 µM.
For assay [6] the target is unchanged. The conditions noted are these: at 10 µM.
Assay [7] concerns the target Serine/threonine-protein kinase MRCK beta (Homo sapiens) (UniProt Q9Y5S2). The following applies: at 1 µM.
For assay [8], the target named is Ribosomal protein S6 kinase alpha-5 (Homo sapiens) (UniProt O75582). The conditions noted are these: at 1 µM.
Chain of Ribosomal protein S6 kinase alpha-5 (Homo sapiens) (O75582 whole entry, looked up): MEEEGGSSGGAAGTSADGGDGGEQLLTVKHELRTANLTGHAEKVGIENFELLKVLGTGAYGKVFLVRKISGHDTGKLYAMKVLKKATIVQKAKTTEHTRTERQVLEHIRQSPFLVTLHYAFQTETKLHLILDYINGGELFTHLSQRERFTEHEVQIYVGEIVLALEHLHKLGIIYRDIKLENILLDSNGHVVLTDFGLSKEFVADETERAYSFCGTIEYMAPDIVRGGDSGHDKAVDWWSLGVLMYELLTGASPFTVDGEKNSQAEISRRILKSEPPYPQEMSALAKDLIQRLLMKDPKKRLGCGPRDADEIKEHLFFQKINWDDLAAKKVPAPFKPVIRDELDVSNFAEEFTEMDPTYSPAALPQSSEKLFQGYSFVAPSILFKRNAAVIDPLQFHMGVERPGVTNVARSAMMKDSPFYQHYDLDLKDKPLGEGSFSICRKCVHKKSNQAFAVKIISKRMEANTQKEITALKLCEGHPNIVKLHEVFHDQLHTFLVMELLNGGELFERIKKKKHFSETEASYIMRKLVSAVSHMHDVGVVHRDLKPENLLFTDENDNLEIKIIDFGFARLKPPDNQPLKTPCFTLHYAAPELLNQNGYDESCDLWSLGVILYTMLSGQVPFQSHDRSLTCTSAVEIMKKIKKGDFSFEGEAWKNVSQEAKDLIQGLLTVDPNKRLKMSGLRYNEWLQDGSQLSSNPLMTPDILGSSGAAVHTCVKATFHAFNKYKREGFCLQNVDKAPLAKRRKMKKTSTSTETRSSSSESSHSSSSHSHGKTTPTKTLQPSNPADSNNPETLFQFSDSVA
Assay [9] deals with Ribosomal protein S6 kinase alpha-4 (Homo sapiens) (UniProt O75676). The following applies: at 1 µM.
Chain of Ribosomal protein S6 kinase alpha-4 (Homo sapiens) (O75676 whole entry, looked up): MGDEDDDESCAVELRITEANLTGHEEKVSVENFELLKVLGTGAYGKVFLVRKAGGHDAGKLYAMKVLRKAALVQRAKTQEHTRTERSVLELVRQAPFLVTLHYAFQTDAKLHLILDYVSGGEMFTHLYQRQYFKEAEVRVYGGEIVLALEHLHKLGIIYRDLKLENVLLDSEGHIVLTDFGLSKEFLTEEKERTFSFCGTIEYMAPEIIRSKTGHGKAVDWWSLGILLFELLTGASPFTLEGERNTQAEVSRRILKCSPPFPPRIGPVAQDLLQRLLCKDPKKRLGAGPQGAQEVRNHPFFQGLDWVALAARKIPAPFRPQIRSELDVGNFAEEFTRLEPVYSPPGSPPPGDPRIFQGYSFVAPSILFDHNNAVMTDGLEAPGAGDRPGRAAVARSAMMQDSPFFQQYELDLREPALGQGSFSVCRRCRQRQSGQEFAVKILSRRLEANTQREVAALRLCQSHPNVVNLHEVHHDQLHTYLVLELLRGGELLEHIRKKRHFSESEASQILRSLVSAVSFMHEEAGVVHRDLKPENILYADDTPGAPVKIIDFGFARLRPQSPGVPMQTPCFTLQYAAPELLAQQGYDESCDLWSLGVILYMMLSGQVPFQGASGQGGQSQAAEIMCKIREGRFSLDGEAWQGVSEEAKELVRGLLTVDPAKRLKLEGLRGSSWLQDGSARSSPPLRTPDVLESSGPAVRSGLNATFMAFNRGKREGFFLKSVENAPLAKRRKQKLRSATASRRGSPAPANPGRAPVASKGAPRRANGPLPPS
The target is the same in assay [10]. The conditions noted are these: at 10 µM.
Assay [11] has as its target SRSF protein kinase 3 (Homo sapiens) (UniProt Q9UPE1). The conditions noted are these: at 1 µM.
For assay [12] the target is unchanged. The following applies: at 10 µM.
Assay [13] concerns the target T1, Serine/threonine-protein kinase 4 (Homo sapiens) (UniProt Q13043).
T1 sequence (whole entry): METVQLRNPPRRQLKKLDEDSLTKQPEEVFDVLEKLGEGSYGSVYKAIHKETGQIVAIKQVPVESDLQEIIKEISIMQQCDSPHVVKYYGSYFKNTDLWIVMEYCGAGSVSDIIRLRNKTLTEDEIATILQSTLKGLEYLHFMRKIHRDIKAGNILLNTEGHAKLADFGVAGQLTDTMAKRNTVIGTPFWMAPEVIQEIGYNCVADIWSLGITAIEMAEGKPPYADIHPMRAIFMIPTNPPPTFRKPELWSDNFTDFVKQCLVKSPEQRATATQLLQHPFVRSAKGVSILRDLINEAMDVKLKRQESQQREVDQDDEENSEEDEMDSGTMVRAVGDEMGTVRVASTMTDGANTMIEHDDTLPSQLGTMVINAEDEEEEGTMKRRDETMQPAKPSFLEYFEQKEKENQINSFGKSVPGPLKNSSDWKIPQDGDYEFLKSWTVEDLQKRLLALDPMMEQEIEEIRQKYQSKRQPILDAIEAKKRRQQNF
The conditions noted are these: at 1 µM.

The target in assay [14] is T1, Serine/threonine-protein kinase 4 (Homo sapiens). The conditions noted are these: at 10 µM.
For assay [15], the target named is Serine/threonine-protein kinase MRCK beta (Homo sapiens) (UniProt Q9Y5S2). The conditions noted are these: at 10 µM.
Assay [16] addresses T2, Serine/threonine-protein kinase 3 (Homo sapiens) (UniProt Q13188).
T2 sequence (whole entry): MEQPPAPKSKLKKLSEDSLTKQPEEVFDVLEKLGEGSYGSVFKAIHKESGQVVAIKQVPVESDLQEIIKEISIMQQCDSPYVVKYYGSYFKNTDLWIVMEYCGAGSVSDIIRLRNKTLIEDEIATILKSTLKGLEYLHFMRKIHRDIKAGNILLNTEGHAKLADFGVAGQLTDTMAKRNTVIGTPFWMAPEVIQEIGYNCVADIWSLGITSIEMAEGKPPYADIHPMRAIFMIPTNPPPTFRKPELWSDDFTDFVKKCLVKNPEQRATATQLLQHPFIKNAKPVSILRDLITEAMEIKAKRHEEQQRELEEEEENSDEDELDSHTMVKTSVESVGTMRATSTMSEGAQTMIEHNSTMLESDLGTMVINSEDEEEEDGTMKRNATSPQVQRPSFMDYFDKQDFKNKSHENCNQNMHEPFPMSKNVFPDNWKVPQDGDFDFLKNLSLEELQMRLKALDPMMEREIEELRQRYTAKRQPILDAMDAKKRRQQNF
The following applies: at 10 µM.

In assay [17] the target is Serine/threonine-protein kinase 24 (Homo sapiens) (UniProt Q9Y6E0). The following applies: at 1 µM.
Assay [18] has the same target. The following applies: at 10 µM.
In assay [19] the target is Ribosomal protein S6 kinase alpha-5 (Homo sapiens) (UniProt O75582). The following applies: at 10 µM.
Assay [20] addresses T2, Serine/threonine-protein kinase 3 (Homo sapiens). The conditions noted are these: at 1 µM.

Chain of SRSF protein kinase 3 (Homo sapiens) (Q9UPE1 whole entry): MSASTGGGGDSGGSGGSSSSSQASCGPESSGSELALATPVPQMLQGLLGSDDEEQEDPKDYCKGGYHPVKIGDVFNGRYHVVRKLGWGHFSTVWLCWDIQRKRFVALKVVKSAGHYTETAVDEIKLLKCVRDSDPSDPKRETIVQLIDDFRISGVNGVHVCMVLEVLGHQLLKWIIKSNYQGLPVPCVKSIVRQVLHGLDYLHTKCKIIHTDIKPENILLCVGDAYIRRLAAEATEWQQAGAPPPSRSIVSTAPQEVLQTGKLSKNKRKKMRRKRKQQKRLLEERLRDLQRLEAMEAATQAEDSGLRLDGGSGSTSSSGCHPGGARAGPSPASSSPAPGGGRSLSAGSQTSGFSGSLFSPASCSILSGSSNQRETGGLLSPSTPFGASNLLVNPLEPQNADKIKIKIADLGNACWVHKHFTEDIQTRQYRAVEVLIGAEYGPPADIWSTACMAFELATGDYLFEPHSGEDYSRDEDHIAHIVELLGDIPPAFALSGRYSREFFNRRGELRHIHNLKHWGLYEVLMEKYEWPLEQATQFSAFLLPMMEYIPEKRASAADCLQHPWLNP
Chain of Serine/threonine-protein kinase MRCK alpha (Homo sapiens) (Q5VT25 whole entry): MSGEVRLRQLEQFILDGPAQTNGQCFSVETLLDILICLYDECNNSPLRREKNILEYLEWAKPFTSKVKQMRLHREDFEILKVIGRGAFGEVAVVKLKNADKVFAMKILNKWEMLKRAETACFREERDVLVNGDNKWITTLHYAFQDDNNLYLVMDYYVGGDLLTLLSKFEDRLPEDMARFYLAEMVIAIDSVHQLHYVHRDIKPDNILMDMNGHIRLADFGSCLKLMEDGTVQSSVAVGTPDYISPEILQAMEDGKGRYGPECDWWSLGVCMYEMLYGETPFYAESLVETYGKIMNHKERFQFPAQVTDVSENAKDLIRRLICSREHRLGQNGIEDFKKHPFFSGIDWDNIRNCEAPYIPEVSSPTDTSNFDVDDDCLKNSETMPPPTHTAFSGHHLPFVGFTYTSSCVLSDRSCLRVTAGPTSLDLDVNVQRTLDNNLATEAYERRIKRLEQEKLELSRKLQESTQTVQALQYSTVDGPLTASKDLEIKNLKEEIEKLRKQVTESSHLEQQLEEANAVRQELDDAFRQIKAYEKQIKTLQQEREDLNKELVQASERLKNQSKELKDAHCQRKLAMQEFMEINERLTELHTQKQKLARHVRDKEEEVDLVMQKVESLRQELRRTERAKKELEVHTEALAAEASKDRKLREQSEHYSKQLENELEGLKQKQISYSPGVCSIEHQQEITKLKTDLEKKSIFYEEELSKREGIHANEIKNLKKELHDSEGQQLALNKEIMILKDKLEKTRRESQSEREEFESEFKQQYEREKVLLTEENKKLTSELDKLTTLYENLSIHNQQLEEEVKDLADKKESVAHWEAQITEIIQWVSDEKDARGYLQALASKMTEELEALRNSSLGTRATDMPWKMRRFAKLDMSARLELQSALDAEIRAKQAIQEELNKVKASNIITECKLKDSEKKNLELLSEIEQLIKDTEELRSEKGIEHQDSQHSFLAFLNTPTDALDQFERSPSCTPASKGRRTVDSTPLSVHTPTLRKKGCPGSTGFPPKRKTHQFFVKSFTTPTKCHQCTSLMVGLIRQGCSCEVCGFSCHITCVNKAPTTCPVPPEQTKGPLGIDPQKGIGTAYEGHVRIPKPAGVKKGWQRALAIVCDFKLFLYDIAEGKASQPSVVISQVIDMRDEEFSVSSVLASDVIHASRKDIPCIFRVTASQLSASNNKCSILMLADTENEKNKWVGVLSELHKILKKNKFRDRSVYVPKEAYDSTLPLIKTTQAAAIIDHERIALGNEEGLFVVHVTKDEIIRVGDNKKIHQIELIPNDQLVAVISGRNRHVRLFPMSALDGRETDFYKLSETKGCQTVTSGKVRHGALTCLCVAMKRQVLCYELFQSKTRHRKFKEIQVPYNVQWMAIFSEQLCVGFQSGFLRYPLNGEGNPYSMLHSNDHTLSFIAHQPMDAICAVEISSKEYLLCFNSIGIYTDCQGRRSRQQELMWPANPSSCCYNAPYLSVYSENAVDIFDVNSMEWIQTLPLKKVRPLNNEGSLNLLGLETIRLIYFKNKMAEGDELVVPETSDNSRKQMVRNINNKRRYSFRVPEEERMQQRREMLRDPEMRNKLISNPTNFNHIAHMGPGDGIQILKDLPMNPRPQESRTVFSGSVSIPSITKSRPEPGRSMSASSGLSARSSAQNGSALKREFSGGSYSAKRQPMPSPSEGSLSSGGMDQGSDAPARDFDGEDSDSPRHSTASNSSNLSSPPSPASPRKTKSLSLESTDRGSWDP

As for `O=C1c2ccccc2-c2nc3nnnn3nc21`, the residual activity turned out to be 79% in assay [1]; 104% in assay [2]; 103% in assay [3]; 102% in assay [4]; 107% in assay [5]; 100% in [6]. Also, the residual activity in [7] came to 116%; in assay [8] it was 145%; in assay [9], 108%; in assay [10], 108%; in assay [11], 107%; in assay [12], 83%. The residual activity is 108% in [13] and 110% in assay [14].
For the compound `CN[C@@H]1C[C@H]2O[C@@](C)([C@@H]1OC)n1c3ccccc3c3c4c(c5c6ccccc6n2c5c31)C(=O)NC4`, the residual activity in assay [1] is 0%; in assay [2], 1%; in assay [3] it was 0%; in assay [4], 1%; in assay [9], 1%; in [10] it was -1%. Also, the residual activity in [12] was 40%.
`COc1ccc2c(c[n+](C)c3c4cc5c(cc4ccc23)OCO5)c1OC`: the residual activity is 78% in assay [1]; 81% in assay [4]; 85% in [5]; 84% in [6]; 90% in [7]; 81% in assay [15]. For the same compound, the residual activity was found to be 94% in assay [10]; 110% in assay [11]; 66% in assay [12]; 92% in assay [13]; 98% in [14]; 94% in [16]. For the same compound, the residual activity in assay [17] and in assay [18] was 73% each time.
For `CC(C)(C)c1cc(C=C(C#N)C#N)cc(Br)c1O`, the residual activity in assay [3] was found to be 104%; in assay [4] it was 97%; in assay [5] it was 108%; in assay [7], 115%; in [8], 122%; in assay [19], 97%. Also, the residual activity came out at 105% in assay [11], 104% in assay [13], 119% in assay [14] and 100% in assay [18].
Turning to `COc1cc(OC)c(/C=C2\C(=O)Nc3ccccc32)c(OC)c1`, the residual activity in [1] stood at 88%; in [2], 77%; in assay [3], 92%; in assay [4], 65%; in assay [7] it was 83%; in assay [15], 84%. The residual activity worked out at 96% in assay [9]; 94% in assay [10]; 101% in [11]; 108% in assay [13]; 105% in [14]; 102% in [20]. Also, the residual activity amounted to 91% in [16], 80% in [17] and 76% in assay [18].
Turning to `O=c1[nH]c2ccccc2n1C1CCN(Cc2ccc(-c3nc4cc5[nH]cnc5cc4nc3-c3ccccc3)cc2)CC1`, the residual activity in assay [1] worked out at 76%; in assay [2], 4%; in assay [3], 98%; in assay [4], 100%; in assay [5], 122%; in assay [6], 128%. The residual activity in assay [7] was found to be 96%; in [15] it was 82%; in assay [8], 132%; in assay [19], 106%; in assay [9], 106%; in [10], 96%. For the same compound, the residual activity in assay [11] was 112%; in [12], 91%; in assay [13], 102%; in assay [14], 80%; in [20], 106%; in assay [16] it was 80%. Further, the residual activity worked out at 72% in assay [17] and 80% in assay [18].
Regarding `c1cc(-c2cnn3cc(-c4ccc(OCCN5CCCCC5)cc4)cnc23)ccn1`, the residual activity in assay [2] came to 71%; in assay [3], 78%; in assay [4], 17%; in assay [5] it was 121%; in assay [6] it was 118%; in assay [7], 106%. The residual activity in assay [8] was 121%; in assay [19], 60%; in assay [9] it was 103%; in [10], 70%.
Turning to `N/C(=N\[N+](=O)[O-])N/N=C\c1ccc(-c2cccc([N+](=O)[O-])c2)o1`, the residual activity in [9] was 97%; in assay [10], 84%; in assay [17], 98%; in assay [18] it was 79%.
Consider `CCn1cnc2c(Nc3cccc(Cl)c3)nc(N[C@@H]3CCCC[C@@H]3N)nc21`, for which the residual activity in assay [1] stood at 94%; in assay [2], 46%; in [3], 16%; in assay [4] it was 2%; in [7] it was 94%; in assay [15], 78%. Further, the residual activity is 79% in assay [9]; 60% in assay [10]; 95% in assay [11]; 71% in assay [12]; 64% in assay [13]; 47% in assay [14]. The residual activity turned out to be 70% in assay [16], 78% in assay [17] and 59% in assay [18].
In the case of `O=C1NC(=O)c2c1c1c3ccccc3n3c1c1c2c2ccccc2n1C1CCC3O1`, the residual activity in assay [1] stood at 90%; in [2], 65%; in assay [3], 1%; in assay [4], 2%; in assay [8] it was 41%; in assay [19] it was 33%. Moreover, the residual activity is 56% in assay [9]; 64% in [10]; 99% in assay [11]; 96% in assay [12]; 19% in [13]; -1% in [14]. Besides, the residual activity in assay [20] is 10%; in [16], 12%; in assay [17] it was 80%; in assay [18] it was 65%.
